Screens: PubChem BioAssay, several laboratories
Compounds with a hit are over-represented: about 28% of the library has one in this group of screens.
CYP2C19 inh – blocks human cytochrome P450 2C19 | P33261 | CYP2C19 Supersomes, luciferin-H EGE luminescence, 30 min | inhibition, % at 5 µM | actives 21% (n = 96,000);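 active = CYP2C19 inhibition above a set limit at 5 µM in the primary screen, cut at about 50% in these data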;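 note: plate controls were negative control wells for no effect and 2.5 mM tranylcypromine positive control for full effect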
CYP2C19 act – cytochrome P450 2C19 (human) activation | 96,000 tested, under 10 active | AID 1025 | recombinant CYP2C19, luciferin-H EGE luminescence; stronger effect = higher value; 0 = fully inhibited enzyme, 1 = untreated enzyme | activation factor at 5 µM;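 active = activation factor of at least 2 at 5 µM in the primary screen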;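 note: 0 = wells with 2.5 mM tranylcypromine and 1 = vehicle-only wells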
D1 mod – allosterically modulates the human D1 dopamine receptor. AID 641. B-score at 10 µM. HEK293 D1, CRE-luciferase, dopamine EC30 potentiation; actives deviate in either direction. P21728. actives 5.9% (n = 58,000);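 active = luminescence count or its row- and column-corrected plate score outside the 99.7% band of the plate's sample wells, on either side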
CYP2C9 activ – increases human cytochrome P450 2C9 activity; recombinant CYP2C9, luciferin-H conversion, luminescence; stronger effect = higher value; factor 1 = untreated enzyme, 0 = blocked; activation factor at 5 µM; actives 1.4% (n = 96,000); AID 1024;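 active = activation factor of 2 or more for CYP2C9 at a 5 µM dose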;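 note: 0 = sulfaphenazole-blocked wells and 1 = vehicle-only wells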
Target sequence (P11712 whole entry, looked up): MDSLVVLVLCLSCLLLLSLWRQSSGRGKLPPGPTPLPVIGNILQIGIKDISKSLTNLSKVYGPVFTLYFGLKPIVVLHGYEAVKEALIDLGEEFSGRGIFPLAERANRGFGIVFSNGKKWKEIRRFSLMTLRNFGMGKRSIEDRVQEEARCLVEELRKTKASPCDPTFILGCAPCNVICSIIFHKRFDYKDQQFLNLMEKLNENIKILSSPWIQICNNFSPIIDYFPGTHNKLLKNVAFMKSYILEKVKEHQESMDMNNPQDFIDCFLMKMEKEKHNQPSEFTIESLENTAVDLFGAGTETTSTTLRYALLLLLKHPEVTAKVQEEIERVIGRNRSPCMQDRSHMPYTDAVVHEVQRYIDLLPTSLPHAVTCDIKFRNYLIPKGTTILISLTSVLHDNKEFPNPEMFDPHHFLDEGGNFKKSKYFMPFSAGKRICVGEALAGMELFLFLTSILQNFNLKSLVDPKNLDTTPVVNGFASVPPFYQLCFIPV
DAT uptake mod – human DAT dopamine uptake with cocaine, either direction | B-score at 10 µM | LLC-PK1 hDAT cells, [14C]-dopamine uptake with cocaine IC80; actives deviate in either direction | actives 1.3% (n = 110,000);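 active = Z score or B-score, a plate-position-corrected score, falls beyond the plate's 99.7% confidence bounds, in either direction; inactive = both scores lie inside the 99.7% bounds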;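 note: scored against the spread of the other compound wells on the same plate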
CYP2C9 inhib – inhibitors of human CYP2C9; inhibition, % at 5 µM; P11712; actives 20% (n = 96,000); AID 777; CYP2C9 Supersomes, luciferin-H conversion, luminescence;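 active = blocking of liver enzyme CYP2C9 beyond about 50% at 5 µM, limit read from the data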
* hit, by the source's call; · = no result shown.

SMILES	CYP2C19 inh	CYP2C19 act	D1 mod	CYP2C9 activ	DAT uptake mod	CYP2C9 inhib
CCOc1ccccc1NC(=O)C1=C(C)NC(=O)NC1c1cccc(OC)c1OC (stereo not drawn)	20	0.8	-0.15	0.9	-0.24	12
COc1cc([C@H]2[C@@H]3CCCC[C@]3(O)CCN2CC(=O)Nc2ccc(C)cc2)ccc1O	63*	0.4	·	0.3	0.61	74*
CC(=O)Nc1ccc(NC(=O)c2ccccc2N(C)S(C)(=O)=O)cc1	-16	1.2	-0.083	1.1	0.21	-13
CCCn1c(SCC(=O)N2c3ccc(F)cc3CCC2C)nnc1-c1ccccn1 (stereo not drawn)	·	·	·	·	0.98	·
CC(Sc1nnc(-c2cccs2)n1Cc1ccccc1)C(=O)NCc1ccc2c(c1)OCO2 (stereo not drawn)	48	0.5	·	0.2	0.77	85*
COc1ccc(-c2nsc(C(=O)N(c3ccc(F)cc3)C(C(=O)NC3CCCC3)c3ccc(OC)cc3)c2N)cc1 (stereo not drawn)	-6	1.1	·	0.9	-1.1	10
CCOc1ccc(Nc2oc(-c3ccccc3Cl)nc2C#N)cc1	21	0.8	·	0.2	-0.048	76*
CCOC(=O)CSc1nc2c(c(=O)[nH]c(=O)n2C)n1CCc1ccccc1	16	0.8	-0.48	0.9	0.13	7
Cc1csc(NC(C)c2nc3cc(Cl)c(Cl)cc3n2CCCO)n1 (stereo not drawn)	·	·	·	·	0.47	·
COc1ccccc1NC(=O)CN1CCN(CC(=O)Nc2ccc3c(c2)OCO3)CC1	88*	0.1	0.19	0.7	-4.3*	34
COc1ccc(N(CC(=O)NCCSc2ccccn2)S(C)(=O)=O)cc1	42	0.6	·	0.6	0.54	41
Cc1cc2oc(=O)cc(COC(=O)c3n[nH]c4ccccc34)c2cc1C	14	0.9	·	0.2	·	76*
CNC(=S)N1N=C(c2ccc(C)cc2)CC1c1ccc(Cl)cc1 (stereo not drawn)	29	0.7	·	0.1	-0.071	90*
COC(=O)CNC(c1ccccc1)c1cc(Br)ccc1NC(=O)OCc1ccccc1 (stereo not drawn)	43	0.6	·	0.3	1	74*
COC(=O)CCc1c(C)[nH]c(C(=O)OCc2ccccc2)c1C	62*	0.4	·	0.6	-0.029	36
CC[C@@H](C)[C@@H](C(=O)N1CCN(C(=O)OC(C)(C)C)CC1)n1cc(CCCCNC(=O)OC(C)(C)C)nn1	·	·	·	·	1.9	·
CC(C)[C@H](N)c1nnc(SC/C=C/c2ccccc2)o1	82*	0.2	·	0.8	1.1	16
C(=N\Nc1nc(-c2ccccc2)cs1)/c1cccs1	45	0.5	·	0.6	-0.046	41
N#Cc1nc(COc2ccc(F)cc2)oc1N1CCCC1	96*	0	2.6	0.7	0.58	28
O=C(OCC(=O)c1c[nH]c2ccccc12)c1ccc(Br)o1	66*	0.3	·	0.8	-0.69	22
O=C1CC(Sc2nnnn2C2CCCCC2)C(=O)N1c1ccccc1 (stereo not drawn)	·	·	0.041	·	-0.16	·
CCCCn1nnnc1SCC(=O)Nc1ccc(C)cc1	71*	0.3	-0.071	0.6	-1	36
N#CC1=C(SCC(=O)c2cc3ccccc3oc2=O)NC(=O)C(C#N)C12CCCC2 (stereo not drawn)	52*	0.5	0.8	0.1	2.3	88*
Cc1nc(N2CCN(C(=O)c3ccco3)CC2)c2oc3ccccc3c2n1	70*	0.3	·	0.5	0.68	53*
CC(=O)c1cccc(NC(=O)c2nccnc2C(=O)O)c1	-2	1	-3.5*	0.9	-0.58	7
SMILES	CYP2C19 inh	CYP2C19 act	D1 mod	CYP2C9 activ	DAT uptake mod	CYP2C9 inhib
Cc1ccc(-n2c(SCC(N)=O)nnc2-c2cccnc2)c(C)c1	-11	1.1	-0.38	1	-0.96	2
O=C(CSc1ncc(-c2ccc(F)cc2)[nH]1)N1CCCCC1	84*	0.2	0.12	1.1	1.5	-12
Cc1cccc(-c2nsc(SCC(=O)N3CCCC3)n2)c1	50*	0.5	0.72	1.1	-0.23	-11
C/C(=C\c1ccco1)C1C(C#N)=C(N)OC2=C1C(=O)CC(C)(C)C2 (stereo not drawn)	93*	0.1	0.97	0.1	-0.014	91*
O=S(=O)(O)c1nc2ccccc2n1CCOc1ccccc1	4	1	-0.078	0.7	-0.29	34
OCC(CO)(CO)N=Cc1cc(Br)ccc1O	6	0.9	0.69	1	1.1	1
CCCCCC(=O)Nc1nc(C)c(-c2csc(Nc3cc(Cl)ccc3OC)n2)s1	6	0.9	·	0.7	0.76	34
